HEK293 cAMP cs – raises cAMP in parental HEK293 cells, TSHR agonist counter-screen; Potency, µM (series often up to 57.1 µM), inactives show at the top dose activation, usual class: activators; 73,000 tested, 2.5% active; parental HEK293 CNG cAMP sensor, membrane potential fluorescence; further: % of control where 0% means no effect; nearly all actives have a fitted effect of over 55% in size
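Parental HEK 293 cells stably expressing a cAMP-gated CNG channel were loaded with membrane potential dye containing 100 uM RO 20-1724 for 60 min. Compound added for 30 min; depolarization read as fluorescence intensity at 590 nm.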
CRE-bla Fsk – alters forskolin-stimulated CRE reporter signaling in CHO cells; 71,000 tested, 2.5% active; CHO CRE-bla reporter (cAMP response element driving beta-lactamase), forskolin EC10, beta-lactamase ratio; Potency, µM (titrated, usually from 38.2 µM), without a hit: top-dose activity change, negative = inhibition, most hits filed as activators; active means well fitted activation curve with a large enough effect in the signal ratio, with a control signal flat, not every such curve was filed as active; inconclusive means small, poorly fitted or top-dose-only effect, or effect the other way, or a change in a side signal; the % refers to the signal ratio; further: % of control where 0% means no effect
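CRE-bla CHO reporter cells treated with compound titration plus EC10 NKH 477 (water-soluble forskolin), incubated 3 h at 37 °C; CCF4 loading 2 h at room temperature, 460/530 nm emission ratio read, AC50 values derived for positive or negative modulators.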
TSHR ag – TSH receptor (human) agonism | HEK293-CNG-TSHR cells (CNG channel as cAMP sensor), membrane potential dye, cAMP | Potency, µM (series often up to 57.1 µM), for inactives: at the top dose activation, actives largely listed as activators | 73,000 tested, 0.48% active | P16473; active means well fitted activation curve with a large enough effect in the main read-out, with a control signal flat, not every such curve was filed as active; inconclusive means small, poorly fitted or top-dose-only effect, or a change in a side signal; inactive means no such curve, though single readings can be large or run the other way; % of control where 0% means no effect;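 further: the control signal comes from parental cells without the receptor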
Target sequence (P16473 whole entry, looked up): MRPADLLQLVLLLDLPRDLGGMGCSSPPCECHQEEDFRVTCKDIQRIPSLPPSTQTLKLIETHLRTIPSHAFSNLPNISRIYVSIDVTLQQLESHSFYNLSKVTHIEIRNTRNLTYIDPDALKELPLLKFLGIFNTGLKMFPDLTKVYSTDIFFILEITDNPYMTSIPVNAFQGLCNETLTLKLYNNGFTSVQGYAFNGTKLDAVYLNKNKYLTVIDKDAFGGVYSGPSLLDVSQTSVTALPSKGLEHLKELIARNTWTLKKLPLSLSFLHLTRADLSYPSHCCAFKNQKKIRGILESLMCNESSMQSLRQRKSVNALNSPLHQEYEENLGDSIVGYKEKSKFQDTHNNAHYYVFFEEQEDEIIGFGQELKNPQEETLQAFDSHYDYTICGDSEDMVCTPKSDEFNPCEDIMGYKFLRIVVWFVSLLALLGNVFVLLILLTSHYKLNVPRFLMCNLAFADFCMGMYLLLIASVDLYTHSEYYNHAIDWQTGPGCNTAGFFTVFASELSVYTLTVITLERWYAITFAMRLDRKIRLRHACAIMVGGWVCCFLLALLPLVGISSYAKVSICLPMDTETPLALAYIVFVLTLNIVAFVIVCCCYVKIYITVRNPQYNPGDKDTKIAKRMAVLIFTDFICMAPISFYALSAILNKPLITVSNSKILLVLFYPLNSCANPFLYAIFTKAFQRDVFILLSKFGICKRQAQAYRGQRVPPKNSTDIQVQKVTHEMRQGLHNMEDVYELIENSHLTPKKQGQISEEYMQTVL
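HEK 293 cells stably expressing TSHR and a cAMP-gated CNG channel; parental CNG-only cells as counterscreen. Cells preloaded 60 min with membrane potential dye plus 100 uM RO 20-1724, then compound 30 min; fluorescence read at 590 nm.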
Tau fil binding – binds recombinant human tau filaments. P10636. recombinant tau filaments, thioflavin S fluorescence, 15 h; filaments grown with octadecylsulfate alongside compound. Potency, µM (doses to about 57.1 µM), inactives show at the highest dose activity change, negative = inhibition. 71,000 tested, 2% active. AID 596;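 further: on the % scale 0 is the no-effect control and ±100 the full control effect; actives lower thioflavin S fluorescence by blocking filaments or displacing dye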
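His-tagged recombinant human tau (exons 2, 3 and 10 included), 1 uM, was induced to fibrillize by 30 uM sodium octadecylsulfate with compound present. After 15 h at 37 C, thioflavine S fluorescence (ex 450, em 510 nm) was read.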
ERK AVP inh – vasopressin-driven ERK pathway inhibition; 72,000 tested, 0.99% active; HEK293-V1b, vasopressin-stimulated pERK AlphaScreen; Potency, µM (doses to about 57.5 µM), for inactives: at the highest dose activity, negative = inhibition, most hits filed as inhibitors; further: on the % scale 0 is the no-effect control and ±100 the full control effect; nearly all actives have a fitted effect of over 55% in size
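V1b-HEK293 cells; cpd 30 min 37C; 25 nM vasopressin 5 min; lyse 10 min; AlphaScreen beads 5 hr RT. Normalized to DMSO basal and 25 nM vasopressin; AC50 by Hill fit.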
* = called active by the depositor; [ ] = dose if it differs, or a comment. Rows were chosen to be rich in hits. Some 7.4% of all compounds tested hit in one or more screens of this group. Unless noted, the call rests on the fitted dose curve; in most records, active means well fitted curve in the direction sought with a large enough effect; inconclusive means small, poorly fitted or top-dose-only effect, or another doubt; inactive means no such curve, though single readings can be large; an effect the other way counts as inactive or inconclusive. Potency means the concentration at half of the fitted maximal effect.

What do the screens show for `CN(C)S(=O)(=O)c1ccc(Nc2ccc(O)c3c2C(=O)c2c([N+](=O)[O-])ccc(O)c2C3=O)cc1`?
HEK293 cAMP cs: -46%[11.4 µM]; CRE-bla Fsk: 14%[7.6 µM]; TSHR ag: inconclusive; Tau fil binding: 1µM*; ERK AVP inh: 18%[11.5 µM]

Results for Cc1ccc(C)c2[nH]c(=O)c(CN(Cc3nnnn3C3CCCCC3)CC3CCCO3)cc12 (configuration not stated) ?
HEK293 cAMP cs: 25µM*; CRE-bla Fsk: 1%; TSHR ag: inconclusive; Tau fil binding: 5%; ERK AVP inh: -8%

Results for COC(=O)[C@@]1(Cc2ccc(OC)cc2)[C@H]2c3cc(C(=O)N4CCCC4)n(Cc4ccc(C)o4)c3C[C@H]2CN1C(=O)c1ccccc1 ?
HEK293 cAMP cs: 3.2µM*; CRE-bla Fsk: 3%; TSHR ag: inconclusive; Tau fil binding: 4%; ERK AVP inh: 22%

How did Cc1ccc(C2NC(=O)NC3=C2CCc2ccccc23)cc1 (configuration not stated) do in these assays?
HEK293 cAMP cs: 2%; CRE-bla Fsk: -5%; TSHR ag: 9%; Tau fil binding: 20µM*; ERK AVP inh: -18%

Results for Cc1cccc(-c2noc(CN(C(=O)c3ccc4c(c3)OCO4)C(C)C)n2)c1 ?
HEK293 cAMP cs: 32µM*; CRE-bla Fsk: -13%; TSHR ag: inconclusive; Tau fil binding: -18%; ERK AVP inh: -3%

What do the screens show for `O=C1[C@@H]2[C@H]3[C@H](O)[C@H](O)C/C(=N/OC[C@@H](O)COCc4ccco4)[C@H]3CC[C@H]2C(=O)N1c1ccc(F)cc1F`?
HEK293 cAMP cs: -3%[11.4 µM]; TSHR ag: -1%[11.4 µM]; ERK AVP inh: -6%[11.5 µM]

Results for CCOC(=O)c1cccc(NC(=O)c2cnc3ccccc3n2)c1 ?
HEK293 cAMP cs: -20%; CRE-bla Fsk: 27%; TSHR ag: -17%; Tau fil binding: 25µM*; ERK AVP inh: 5%

Results for COc1ccc(Nc2cc(C)nc3ncnn23)c(OC)c1 ?
HEK293 cAMP cs: -1%; CRE-bla Fsk: 14%; TSHR ag: 3%; Tau fil binding: 7%; ERK AVP inh: -19%

Results for CCCN(CCC)S(=O)(=O)c1cc(Br)cc2c1N(C(=O)CC)CC2 ?
HEK293 cAMP cs: 25µM*; CRE-bla Fsk: 11%; TSHR ag: inconclusive; Tau fil binding: 23%; ERK AVP inh: -14%

What do the screens show for `O=C1c2ccccc2C(=O)N1Cc1nc(-c2ccncc2)no1`?
HEK293 cAMP cs: 14%; CRE-bla Fsk: 3%; TSHR ag: 14%; Tau fil binding: -14%; ERK AVP inh: -4%

How did CC1(C)C[C@@H]2C(=O)CCC3O[C@@]3(C)CCC21 (some centres not stated) do in these assays?
ERK AVP inh: 5%

Results for Cc1nn(-c2ccccc2)c2c1C(c1cccnc1)N1C=C(S(=O)(=O)N3CCCCC3)C=CC1=N2 (configuration not stated) ?
HEK293 cAMP cs: inconclusive; CRE-bla Fsk: inconclusive; TSHR ag: inconclusive; Tau fil binding: 16µM*; ERK AVP inh: -2%

How did COc1ccccc1S(=O)(=O)Cc1ccc(C(=O)N2CCN(c3cccc(Cl)c3)CC2)o1 do in these assays?
HEK293 cAMP cs: 5µM*; CRE-bla Fsk: -27%; TSHR ag: inconclusive; Tau fil binding: 24%; ERK AVP inh: inconclusive

What do the screens show for `O=C1c2oc3ccc(Br)cc3c(=O)c2C(c2cccnc2)N1Cc1ccco1` (configuration not stated)?
HEK293 cAMP cs: 3%; CRE-bla Fsk: -12%; Tau fil binding: 3%; ERK AVP inh: 10%

What do the screens show for `CCn1c(=O)c(C(=O)NCc2ccc(OC)c(OC)c2)c(O)c2ccccc21`?
HEK293 cAMP cs: inconclusive; CRE-bla Fsk: 1.6µM*; TSHR ag: inconclusive; Tau fil binding: 9%; ERK AVP inh: -5%

What do the screens show for `Cc1c(C(=O)O)nc(/C=C\C(=O)O)[nH]c1=O`?
HEK293 cAMP cs: 0%[11.4 µM]; CRE-bla Fsk: 3%[7.6 µM]; TSHR ag: 3%[11.4 µM]; Tau fil binding: -2%[11.4 µM]; ERK AVP inh: -11%[11.5 µM]

Results for O=C(O)c1ccc2c3c1cccc3c(=O)n1c3ccccc3nc21 ?
HEK293 cAMP cs: -5%; CRE-bla Fsk: 5µM*; TSHR ag: 2%; Tau fil binding: 37%; ERK AVP inh: 0%

How did Cc1cc(C)n(-c2nc3ccccc3c(=O)n2OCC(=O)Nc2c(C)cccc2C)n1 do in these assays?
HEK293 cAMP cs: 27%; CRE-bla Fsk: inconclusive; TSHR ag: 13µM*; Tau fil binding: -5%; ERK AVP inh: inconclusive

Results for O=C1C=C(N2CCN(c3ccccn3)CC2)C(=O)c2c(O)ccc(O)c21 ?
HEK293 cAMP cs: -37%[11.4 µM]; CRE-bla Fsk: 3.2µM*; TSHR ag: inconclusive; Tau fil binding: 1.6µM*; ERK AVP inh: inconclusive

Results for O=c1c2ccccc2nc(SCc2nnc(-c3ccccc3Br)o2)n1-c1ccccc1 ?
HEK293 cAMP cs: inconclusive; CRE-bla Fsk: 2.5µM*; TSHR ag: inconclusive; Tau fil binding: 12%; ERK AVP inh: 2%

Results for COCCNc1ncnc2ccc(-c3ccccc3C(F)(F)F)cc12 ?
HEK293 cAMP cs: inconclusive; CRE-bla Fsk: inconclusive; TSHR ag: inconclusive; Tau fil binding: 0%; ERK AVP inh: inconclusive

Results for COC(=O)c1cc(NC(=O)CN2CCOCC2)cc(C(=O)OC)c1 ?
HEK293 cAMP cs: 4%; CRE-bla Fsk: -5%; TSHR ag: 0%; Tau fil binding: -6%; ERK AVP inh: 3%

Results for CC1(C)OC(=O)C(=CNc2ccccc2)C(=O)O1 ?
HEK293 cAMP cs: 6%; CRE-bla Fsk: 26%; TSHR ag: 2%; Tau fil binding: 3%; ERK AVP inh: -11%

Results for N#C[C@H]1CN[C@H](N)N[C@@H]1N ?
HEK293 cAMP cs: 0%[11.4 µM]; CRE-bla Fsk: inconclusive; TSHR ag: 1%[11.4 µM]; Tau fil binding: 11%[11.4 µM]; ERK AVP inh: -12%[11.5 µM]

Results for CN(C)C[C@H]1CCC2=C(C1=O)C(c1ccc(Cl)c(Cl)c1)C1=C(CC[C@H](CN(C)C)C1=O)O2 ?
HEK293 cAMP cs: 9%[11.4 µM]; CRE-bla Fsk: -6%[7.6 µM]; TSHR ag: 8%[11.4 µM]; Tau fil binding: 7%[11.4 µM]; ERK AVP inh: 7%[11.5 µM]

How did O=C(O)[C@@H]1[C@@H](C(=O)Nc2ccccc2)[C@@H]2C=C[C@@H]1O2 do in these assays?
HEK293 cAMP cs: -1%[11.4 µM]; CRE-bla Fsk: 10%[7.6 µM]; TSHR ag: -1%[11.4 µM]; Tau fil binding: 14%[11.4 µM]; ERK AVP inh: -3%[11.5 µM]
